Among all 27,000 compounds or so, about 120 (0.44%) were called active. This excerpt belongs to a sample that is enriched for actives. Unmarked numbers belong to inactive results. Rule as the data show it: active = inhibition above about 20%; inconclusive = no clear call, values can overlap the other calls; inactive = below that.
Target: Serine/threonine-protein kinase 33 (Homo sapiens) (UniProt Q9BYT3)
Assay: STK33 kinase inhibitors, primary screen, biochemical, luminescence, ADP-Glo, MBP substrate (AID 2322)
Settings: at 12.5 µM, hits give high values

Chain of Serine/threonine-protein kinase 33 (Homo sapiens) (Q9BYT3 whole entry, looked up): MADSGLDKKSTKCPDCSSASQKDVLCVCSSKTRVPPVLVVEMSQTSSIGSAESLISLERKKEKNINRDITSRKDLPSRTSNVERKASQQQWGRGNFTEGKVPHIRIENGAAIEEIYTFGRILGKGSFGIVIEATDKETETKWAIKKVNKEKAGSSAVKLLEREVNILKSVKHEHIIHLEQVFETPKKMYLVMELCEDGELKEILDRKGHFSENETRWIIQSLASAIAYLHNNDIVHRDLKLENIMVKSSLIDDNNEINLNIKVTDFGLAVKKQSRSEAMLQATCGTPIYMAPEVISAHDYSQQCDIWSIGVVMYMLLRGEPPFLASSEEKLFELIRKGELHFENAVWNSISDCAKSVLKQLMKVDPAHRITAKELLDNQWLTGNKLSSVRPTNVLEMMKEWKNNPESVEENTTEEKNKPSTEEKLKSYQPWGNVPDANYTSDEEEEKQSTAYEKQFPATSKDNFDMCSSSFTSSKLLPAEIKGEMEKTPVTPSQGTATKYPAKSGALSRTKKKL

SMILES | inhibition
CCCn1c2ccccc2c2nnc(SCC(=O)Nc3cccc4ccccc34)nc21 | 0.6%
Cc1cc(OCc2nc3ccccc3s2)ccc1NC(=O)c1cccc(F)c1 | 0.681%
COc1ccccc1CC(=O)Nc1ccc(-c2nnc(-c3ccc(C)cc3)o2)cc1 | 6.73%
Cc1ccc(-c2nnc(SCC(=O)Nc3ccccc3OC(F)F)o2)cc1 | 2.8%
C[C@H]1CN([C@@H](C)CO)C(=O)CCCn2nncc2CO[C@@H]1CN(C)S(=O)(=O)c1cccc(C#N)c1 | 4.45%
CCn1c(SCC(=O)c2ccc(OC)cc2)nnc1-c1ccc(Cl)cc1Cl | -3.02%
CCOC(=O)c1sc(NC(=O)c2cc(C)on2)c(C(=O)OCC)c1C | -1.02%
CC(C)[C@H](CO)Nc1nc(Nc2cc(N)cc(Cl)c2)c2ncn(C(C)C)c2n1 | 89.6% (active)
Cn1c(=O)c2c(nc(SCC(=O)NC(C)(C)C)n2Cc2ccccc2F)n(C)c1=O | -1.84%
O=C(O)CCNS(=O)(=O)c1ccc2c(c1)OCCO2 | 1.73%
Cc1noc(C)c1S(=O)(=O)Nc1ccc2c(c1)CC(=O)N([C@H](C)CO)C[C@@H](C)[C@@H](CN(C)Cc1ccc(C(=O)O)cc1)O2 | 0.587%
Cc1ccc(-c2nc(S(=O)(=O)c3ccc(Br)cc3)c(SCC(N)=O)o2)cc1 | 4.38%
CC1(C)CC[C@]2(C(=O)O)CC[C@]3(C)C(=CCC4[C@@]5(C)CC[C@H](OC6O[C@H](CO)[C@@H](O)[C@H](O[C@@H]7O[C@H](CO)[C@@H](O)[C@H](O)[C@H]7O)[C@H]6O)C(C)(C)C5CC[C@]43C)[C@@H]2C1 (stereo partly drawn) | -3.3%
Cc1ccc(S(=O)(=O)N(C)C[C@H]2Oc3ccc(NC(=O)Nc4cccc5ccccc45)cc3CC(=O)N([C@H](C)CO)C[C@H]2C)cc1 | 5.7%
COc1cc(/C=C/C(=O)NCCc2ccc(O)cc2)ccc1O | -4.2%
O=C1c2c(O)cc(O)cc2O[C@@H](c2ccc(O)cc2)[C@@H]1c1c(O)cc(O)c2c(=O)cc(-c3ccc(O)cc3)oc12 | 6.09%
Cc1nnc(SCC(=O)Nc2cc(C(F)(F)F)ccc2Cl)s1 | 3.42%
COc1ccccc1NC(=O)CCC(=O)c1ccc(C)cc1 | 0.187%
O=C(NCCCn1ccnc1)c1cc2c(s1)CCCC2 | -4.73%
O=C(CSc1nnc(-c2ccccc2Cl)n1-c1ccccc1)Nc1ccc([N+](=O)[O-])cc1 | 1.7%
O=C(Oc1ccccc1)c1cccc(COC(=O)c2cc3ccccc3oc2=O)c1 | -1.52%
COC(=O)c1c(-c2cccnc2)csc1NC(=O)c1cc(-c2ccc(C)o2)nc2ccccc12 | 9.69%
CCn1c(SCC(=O)c2ccc(OC)cc2)nnc1-c1ccccc1F | -0.529%
Cc1noc(C)c1NC(=O)Nc1ccc2c(c1)C(=O)N([C@H](C)CO)C[C@H](C)[C@@H](CN(C)C(=O)Nc1ccc(C(F)(F)F)cc1)O2 | 3.9%
COc1cc(OC)c(C2=NOC(C(=O)Nc3cccnc3)C2)cc1Cl (stereo not drawn) | -2.64%
O=C(CCn1nc(-c2ccc(Cl)cc2)c2ccccc2c1=O)Nc1ccc(Br)cc1 | -3.22%
C=CCn1c(SCc2nc3ccccc3[nH]2)nnc1-c1cccc(C)c1 | -1.59%
CC(=O)c1cccc(N(CC(=O)Nc2ccccc2C(F)(F)F)S(C)(=O)=O)c1 | 0.774%
